# Where “and” joins values, the source holds several entries; their conditions need not be identical. Identical values can stand only once. Screen size: about 59,000 compounds; about 1,500 (2.5%) were called active. Where a call stands in place of a potency, no number is given. Another 10% or so got no clear call; they are omitted. The sample holds actives, similar compounds and a random draw of the others, so the mix is not that of the screen. Calls follow the shape of the dose curve; as a rule, active = well fitted inhibition curve with a large enough effect; inconclusive = small, poorly fitted or top-dose-only effect; inactive = flat fitted curve, though single readings scatter. Where a structure was tested more than once in an assay, its records may differ in their call.
# Target: N-terminal Xaa-Pro-Lys N-methyltransferase 1 (Homo sapiens) (UniProt Q9BV86)
# Assay: Primary qHTS for Inhibitors of N-terminal methyltransferase 1 (NTMT1): MTaseGlo Assay; also: nearly all actives have a fitted effect of over 65% in size
# Settings: NTMT1 MTase-Glo SAH luminescence, purified enzyme; series mostly up to 114 µM
# Excerpt: Assay Submitter (PI): Rong Huang Ph.D.
# Purdue University, West Lafayette, IN 47907
# The N-terminal methytransferase 1 is the first methyltransferase that methylates protein alpha-N-amines and plays an important role in regulating cell mitosis, chromatin interactions and DNA repair. It is observed to be over-expressed in various cancer patient tissues like malignant melanoma and colorectal cancer tissues. Knockdown of NTMT1 in cancer cells causes cell mitotic defects and enhances sensitivity to DNA damaging chemotherapeutics. […] These critical cellular processes in which NTMT1 is implicated, coupled with emerging links to cellular dysfunction, strengthen the inference that NTMT1 is a compelling novel anticancer target. Progress have been made in understanding the molecular properties of NTMT1 and the biological consequences of protein alpha-N-terminal methylation, but there are no specific small molecule probes available for NTMT1 to fully characterize its MTase activity. To address this unmet need, a panel of assay is created and established to enable quantitative high-throughput screening (qHTS) for novel, potent, and selective small molecule NTMT1 inhibitors. Two orthogonal qHTS that use different reagents (ThioGlo vs. MTaseGlo) are developed for primary robotic screening against the NCATS chemical library of more than 400,000 small molecules. Identified inhibitors are reacquired, validated, and further characterized.
# MTaseGlo Assay is a luminescence screen that measure the activity of methyltransferases based on the reaction product S-adenosyl homocysteine (SAH). The substrate SAM is converted to SAH upon enzyme activation. MTase-Glo reagent and detection solution convert SAH to ATP and measure the light from the luciferase reaction.
# Materials: NTMT1 enzyme, substrate SPKRIA, control peptide RCC1-6 is provided by the Huang laboratory.
# SEQUENCE No. (e.g., 1, 2, 3, etc.); […] (e.g., Cells, Incubation, Reagent, etc.); VALUE; DESCRIPTION
# 1; Enzyme; 3 uL; Dispense enzyme mixture (final concentrations of 125 nM NTMT1 and 100 uM SAM) into Greiner 1536-well white / solid bottom assay plate (Greiner Bio One, Monroe, NC).
# 2; Compounds; 23 nL; Compounds and controls were transferred via a Kalypsys Pin Tool (Wako USA) equipped with a 1536-slotted pin array (Wako Automation, Richmond, VA)
# 3; Incubation; 15 min; Incubate at room temperature
# 4; Substrate; 1 uL; Dispense 1 uL of substrate at final concentration of 1 uM. Buffer solution was dispensed in control wells. The assay plate was covered with metal lids.
# 5; Incubation; 30 min; Incubate at room temperature, protected from lights.
# 6; Reagent; 1 uL; Dispensed 5x MTase-Glo detection reagent (R) into the assay plate. The plate was covered with metal lids.
# 7; Incubation; 30 min; Incubate the assay plates at room temperature in the dark to allow for SAH to be converted to ADP.
# 8; Reagent; 5 uL; Dispense 5 uL of 1x MTase-Glo Detection Solution (R) to allow for ADP to be converted to ATP which was then detected with a luciferase reaction.
# 9; Centrifuge; 15 sec; Centrifuge the assay plate for 15 seconds at 1000 RPM.
# 10; Incubation; 30 min; Assay plates were incubation at room temperature in the dark.
# 11; Detection; Luminescence; Plates were read on ViewLux detector (PerkinElmer). Data were normalized to no-enzyme (0% activity) and no-inhibitor (DMSO; 100%) controls, and the resulting percent inhibition data were fitted to a 4-parameter Hill equation using GraphPad Prism.
# Potency is read from the fitted curve at half-maximal effect.
# Chain of N-terminal Xaa-Pro-Lys N-methyltransferase 1 (Homo sapiens) (Q9BV86 whole entry, looked up): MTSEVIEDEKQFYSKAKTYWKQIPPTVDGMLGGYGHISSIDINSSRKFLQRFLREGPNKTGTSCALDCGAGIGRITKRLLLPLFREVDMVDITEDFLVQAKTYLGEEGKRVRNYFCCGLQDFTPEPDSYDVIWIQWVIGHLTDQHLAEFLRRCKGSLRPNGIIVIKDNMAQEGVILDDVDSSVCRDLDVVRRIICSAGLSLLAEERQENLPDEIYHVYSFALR
SMILES,Potency,"activity change, negative = inhibition"
CCN(CC)CCNC(=O)c1cc(S(C)(=O)=O)ccc1OC,inactive,–
C[S+](=O)([O-])c1ccc(-c2ccc(=O)n(CC(=O)NCCc3ccccc3)n2)cc1,inactive,–
CNc1oc(-c2ccc(-c3ccccc3)cc2)nc1C#N,inactive,–
O=C1NS(=O)(=O)c2cc(Cl)ccc21,inactive,–
NC(=O)C1CCN(c2cc(-c3ccc4c(c3)OCCCO4)ncn2)CC1,inactive,–
O=C(CSc1nnc(-c2cccc([S+](=O)([O-])N3CCCC3)c2)n1-c1ccccc1)Nc1cccc(C(F)(F)F)c1,inactive,–
COc1ccc(C2Nc3ccccc3C(=O)N2Cc2ccc(Cl)cc2)cc1COc1ccc(NC(C)=O)cc1 (stereo unspecified),inactive,–
COc1ccccc1-c1c[nH]c2ncc(-c3cncc(C(=O)N(C)C)c3)cc12,39.8 µM (active),–
COC(=O)c1ccc(NC(=O)CSc2n[nH]c(-c3ccccc3)n2)cc1,inactive,–
N#CSc1cc(SC#N)c(N)nc1N,7.8 µM (active),–
O=S(=O)(c1ccc2c(c1)OCCO2)N1CCN(S(=O)(=O)c2cc(F)ccc2F)CC1,inactive,–
NC(=O)c1cnc2[nH]ccc2c1NC1C2CC3C[C@H]1CC(O)(C3)C2 (stereo partly specified),inactive,–
O=c1c2ccccc2nc2sc(Nc3ccc(Oc4ccccc4)cc3)nn12,inactive,–
COc1cc2nc(Nc3ccccc3)nc(NC3CC3)c2cc1OC,50.1 µM (active),–
COc1ccc2c(c1)Cc1sc(NC(=O)c3ccccc3Br)nc1-2,50.1 µM (active),–
COc1cc2c(cc1OC)CN(CCc1ccc(-n3nnc(-c4cc(OC)c(OC)cc4NC(=O)c4cc(=O)c5ccccc5o4)n3)cc1)CC2,–,-7.78% [at 1.07 µM] (inactive)
CN1CCOc2cc(S(=O)(=O)N3CCN(S(=O)(=O)c4c(F)cccc4F)CC3)cnc21,inactive,–
O=S(=O)(NCC1CN(S(=O)(=O)c2ccc3c(c2)OCCO3)C1)c1c(F)cccc1F,inactive,–
COc1ccc(C2=Nn3c(nnc3-c3ccccc3F)SC2)cc1OC,inactive,–
O=C(CNC(=O)c1ccc(Cl)cc1Cl)OC(C(=O)Nc1cc(C(F)(F)F)ccc1Cl)c1ccccc1 (stereo unspecified),inactive,–
CCc1ccc(NC(=O)c2cnn3c(C)cc(-c4ccccc4)nc23)cc1,inactive,–
O=C(Nc1ccc(Cl)c(Cl)c1)Nc1nnc(-c2ccc(F)cc2)s1,inactive,–
Nc1ccccc1N,22.4 µM (active),–

SMILES,Potency,"activity change, negative = inhibition"
CC(C)(C)OC(=O)N1CCN(c2ccc(NCc3ccc4c(-c5ccc(F)cc5)cc(=O)oc4c3)cc2)CC1,inactive,–
O=C(OC/C=C/CSc1nnc(-c2cccc3ccccc23)o1)c1ccc(F)cc1,inactive,–
Cn1c2cc(B(O)O)sc2c2cnn(Cc3ccccc3F)c(=O)c21,inactive,–
Cc1cc(-c2nnc3n2CCCCC3)c(C)n1-c1cccc(Cl)c1,inactive,–
Cc1noc(C)c1-c1ccc2ncnc(NCc3ccc(F)c(F)c3)c2c1,inactive,–
CCOc1ccc(CCNC(=O)c2cc3sccc3n2CCN2CCOCC2)cc1OCC,inactive,–
Cc1ccc(OCCn2c(CCNC(=O)c3ccccc3C(F)(F)F)nc3ccccc32)cc1,inactive,–
CC(C)=CCC[C@](C)(O[C@@H]1O[C@H](CO[C@@H]2O[C@H](CO)[C@@H](O)[C@H](O)[C@H]2O)[C@@H](O)[C@H](O)[C@H]1O)[C@H]1CC[C@]2(C)[C@@H]1[C@H](O)C[C@@H]1[C@@]3(C)CC[C@H](O[C@@H]4O[C@H](CO)[C@@H](O)[C@H](O)[C@H]4O[C@@H]4O[C@H](CO)[C@@H](O)[C@H](O)[C@H]4O)C(C)(C)[C@@H]3CC[C@]12C,inactive,–
O=C(Nc1ccc2ccccc2c1)Nc1nnc(-c2ccc(O)cc2)s1,inactive,–
COc1ccc(C2Nc3ccccc3C(=O)N2Cc2cccc(OC)c2OC)cc1COc1c(C)cc(NC(C)=O)cc1C (stereo unspecified),inactive,–
C=Cc1c(C)c2cc3nc(cc4[nH]c(cc5nc(cc1[nH]2)C(C)=C5CCC(=O)O)c(CCC(=O)OC)c4C)[C@@]1(C)C3=CC=C(C(=O)OC)[C@H]1C(=O)OC,50.1 µM (active),–
CCOc1cc(C(C)(C)C)ccc1C1=N[C@@](C)(c2ccc(Cl)cc2)[C@@](C)(c2ccc(Cl)cc2)N1C(=O)N1CCN(CC(=O)N2CCOCC2)CC1,inactive,–
O=C(Nc1nc(-c2ccccc2)cs1)c1ccccc1-n1cnnn1,inactive,–
CC(C)c1ccccc1-c1nc(NCc2ccc(-c3cccnc3)cc2)c2occc2n1,inactive,–
COc1cc(NS(=O)(=O)c2ccc(C)cc2)ccc1C(=O)Nc1nc(-c2ccccc2)cs1,inactive,–
Cc1cc(Oc2ccc3nc(COc4ccc(CC5SC(=O)NC5=O)cc4)n(C)c3c2)cc(C)c1N (stereo unspecified),inactive,–
COc1ccc(-c2nc3c(c(SCC(=O)Nc4ccc(C(=O)O)cc4)n2)Cc2ccccc2O3)cc1,11.2 µM (active),–
COc1cccc(C(=O)Nc2nnc(S(=O)(=O)N3CCOCC3)s2)c1,inactive,–
O=S(=O)(Nc1cccc2ccccc12)c1ccc(NCc2ccc(Br)cc2O)cc1,inactive,–
Nc1ncnc2c1c(I)cn2[C@@H]1C[C@H](N)[C@@H](O)[C@H]1O,2.51 µM (active),–
COC(=O)c1ccccc1NC(=O)c1ccc(C#N)cc1,inactive,–
Oc1ccccc1-c1nc2ccc(Cl)cn2c1Nc1ccc2c(c1)OCCO2,inactive,–
CCOC(=O)c1scc(-c2ccccc2)c1S(=O)(=O)Nc1ccccc1F,inactive,–

SMILES,Potency,"activity change, negative = inhibition"
Cc1cc(Nc2cc(C)c(C#N)c(NC(C)CCCC(C)(C)O)n2)n[nH]1 (stereo unspecified),inactive,–
O=S(=O)(NC1CCN(S(=O)(=O)c2ccc3c(c2)OCCO3)CC1)c1c(F)cccc1F,inactive,–
Cc1ccc(-c2cc(C(=O)Nc3cccc(Cl)c3)c3ccccc3n2)cc1C,inactive,–
c1nc(N2CCOCC2)c2cc(-c3ccc4c(c3)OCO4)ccc2n1,12.6 µM (active),–
OC1CCC(Nc2nc(-c3ccccc3)nc3[nH]ccc23)CC1 (stereo unspecified),inactive,–
CN(C)CC(=O)NC1CCCc2c1cnn2-c1ccc(F)cc1F (stereo unspecified),inactive,–
Cc1ccc(C(=O)Nc2ccc(S(=O)(=O)Nc3nccs3)cc2)cc1C,inactive,–
CC1=C(C(=O)Nc2ccccc2C)C(c2ccccc2Br)N=C(Nc2nc3ccccc3o2)N1 (stereo unspecified),inactive,–
CCn1c(=O)c2cc(C(=O)NCCc3ccc(Cl)cc3)sc2c2ccccc21,inactive,–
O=C(NCc1nnc(C(=O)Nc2ccc(C(F)(F)F)cc2Cl)o1)c1ccccc1,inactive,–
Cc1ccc2nc3sc(C(=O)NCCc4cccnc4)cc3cc2c1,inactive,–
CC(C)C(=O)Nc1nc2c(s1)CC(C(C)(C)C)CC2 (stereo unspecified),79.4 µM (active),–
Cc1cc(C(=O)Nc2cccc(C(F)(F)F)c2)c2c(C)nn(-c3cccc(F)c3)c2n1,inactive,–
COc1cc(F)c(S(=O)(=O)N2CCCN(S(=O)(=O)c3ccc(N)cc3)CC2)c(F)c1,inactive,–
O=C(NCCc1nc2ccccc2n1CCOc1cccc(Br)c1)C1CCCCC1,inactive,–
Cn1cnc(CN=C2NC3=C(C(=O)CCC3)C(c3[nH]ncc3Cl)N2)c1 (stereo unspecified),inactive,–
N#Cc1nc(Nc2cccc(Cl)c2)nc(NC2CCCC2)n1,inactive,–
O=C(NCc1ccc(Cl)c(Cl)c1)Nc1nnc(-c2ccncc2)s1,inactive,–
CCc1ccc(CNC(=O)c2cc3c(=O)n(CC)c4ccccc4c3s2)cc1,inactive,–
Cc1ccc(OCCn2c(CCNC(=O)Cc3cccc4ccccc34)nc3ccccc32)cc1,inactive,–
Cc1[nH]c(/C=C2\C(=O)Nc3ccc(S(=O)(=O)Cc4c(Cl)cccc4Cl)cc32)c(C)c1C(=O)N1CCC[C@@H]1CN1CCCC1,11.2 µM (active),–
CCc1ccc(-c2nn3c(C)nnc3s2)cc1NC(=O)c1ccc(-c2cccc(Cl)c2)o1,inactive,–
Cc1c(C)n(Cc2ccc(Cl)cc2)c2ccc(C(=O)N3CCN(c4ccccc4F)CC3)cc12,inactive,–

SMILES,Potency,"activity change, negative = inhibition"
O=C(NC(c1ccco1)c1cc(Cl)c2cccnc2c1O)c1ccccc1 (stereo unspecified),inactive,–
Cc1ccc(Nc2c(-c3ccc(C)s3)nc3ccccn23)cc1,inactive,–
Cc1cc(C)c(/C=C2\C(=O)Nc3ccccc32)[nH]1,inactive,–
Cc1ccc(CNc2ccc(N3CCCCC3)cc2)cc1,inactive,–
COc1ccc(OCC(=O)Nc2cccc(C(=O)OCc3cc(=O)n4nc(C)sc4n3)c2)cc1,50.1 µM (active),–
Cc1cn(CCN2CCN(c3ccccc3-c3cc(C#N)cc(C(=O)NCCCN4CCCC4)c3)CC2)c2ccccc12,50.1 µM (active),–
CC(C)(C)c1nc(-c2cccc(NS(=O)(=O)c3c(F)cccc3F)c2F)c(-c2ccnc(N)n2)s1,inactive and 39.8 µM (active),–
COc1cccc(CNc2ccc(S(=O)(=O)Nc3cccs3)cc2)c1O,inactive,–
Clc1cccc(-n2ncc3c(NCCc4ccccc4)ncnc32)c1,inactive,–
Nc1ccc2c(=O)n3nc(Nc4ccc5c(c4)CCC5)sc3nc2c1,inactive,–
CCOc1cccc(-c2cc(-c3n[nH]c(=O)n3CC)c3ccccc3n2)c1,inactive,–
COc1ccc(C(CC(=O)N2CC(C)CC(C)C2)c2c(O)cc(OC)cc2OC)cc1 (stereo unspecified),inactive,–
Cc1ccc(C(=O)Nc2cccc(C(F)(F)F)c2)cc1Nc1nc(-c2cccnc2)nc2c1cnn2C,inactive and 21.5 µM (active),–
CC(=O)c1cccc(-c2ccc(-c3nc4ccccc4c(=O)[nH]3)o2)c1,inactive,–
CCN(CC)CCNC(=O)Cn1ncc2c3ccccc3n(Cc3ccccc3C)c2c1=O,89.1 µM (active),–
CC(C)(c1ccc(OCC(O)CO)cc1)c1ccc(OCC(O)CCl)cc1 (stereo unspecified),inactive,–
COc1ccc(NC(=O)c2cnn3c(C)cc(C)nc23)cc1OC,inactive,–
Cc1cc(NC(=O)Nc2nnc(-c3ccncc3)s2)ccc1Cl,inactive,–
CCN(CCCNC(=O)Cn1ncc2c3ccccc3n(C)c2c1=O)Cc1ccccc1,inactive,–
COc1ccc(C2Nc3ccccc3C(=O)N2Cc2ccc(CNC(=O)CO)cc2)cc1COc1ccc(NC(C)=O)cc1 (stereo unspecified),inactive,–
CCN(CC)c1ccc(NC(=O)CN(C)Cc2c(O)ccc3ccccc23)cc1,inactive,–
CCOC(=O)c1c(CNCc2ccccc2F)c2sc(C)cc2n1C,inactive,–
